From PubChem BioAssay (NCATS)
Inconclusive results are not listed. Where a call stands in place of a potency, no number is given. Unmarked numbers belong to inactive results. Active and inactive are the calls of the source. The call rests on the fitted dose curve; in most records, active means well fitted curve in the direction sought with a large enough effect; inconclusive means small, poorly fitted or top-dose-only effect, or another doubt; inactive means no such curve, though single readings can be large; an effect the other way counts as inactive or inconclusive.

Experiments:
[1] = qHTS for Inhibitors of Plasmodium falciparum (DD2) proliferation (AID 504314); further: potency means the concentration at half of the fitted maximal effect
How it was run: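 SYBR Green growth assay: 72 h compound exposure of infected red cells (2.5% hematocrit, 0.3% parasitemia), then lysis and overnight dye staining, fluorescence 485/535 nm. Values scaled between DMSO and 0.29 uM artemisinin controls.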

[2] = qHTS for Inhibitors of Plasmodium falciparum (GB4) proliferation (AID 504315); further: nearly all actives have a fitted effect of over 50% in size
How it was run: (§1)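 Parasite growth measured as SYBR Green DNA fluorescence (ex 485, em 535 nm) after overnight lysis following 72 h culture at 37 °C, 0.3% parasitemia, 2.5% hematocrit. Values normalized against DMSO and 0.29 uM artemisinin controls, with plate-stack correction.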

[3] = qHTS for Inhibitors of Plasmodium falciparum (7G8) proliferation (AID 504316); further: nearly all actives have a fitted effect of over 65% in size; further: potency means the concentration at half of the fitted maximal effect
How it was run: as §1

[4] = qHTS for Inhibitors of Plasmodium falciparum (HB3) proliferation (AID 504318); further: nearly all actives have a fitted effect of over 60% in size
How it was run: as §1

[5] = qHTS for Inhibitors of Plasmodium falciparum (CP250) proliferation (AID 504320)
How it was run: as §1

SMILES	Potency [1]	Potency [2]	Potency [3]	Potency [4]	Potency [5]
COCCN1C=C2C(=O)C(C)(OC(=O)CCC(=O)OC)C(=O)C(Br)=C2C=C1c1ccc(OC)cc1 (stereo not drawn)	inactive	inactive	inactive	inactive	inactive
COC(=O)CCC(=O)OC1(C)C(=O)C=C2C=C(C3CC3)N(Cc3ccccc3)C=C2C1=O (stereo not drawn)	inactive	inactive	inactive	inactive	inactive
COC(=O)C1=C(C(=O)OC)[C@@H]2N(C)c3ccc(OC)cc3[C@@]23C[C@@H](C(=O)OC)N(C(=O)C2CCC2)C3=N1	inactive	inactive	inactive	inactive	inactive
COc1ccc(N2C=C3C(=O)C(C)(OC(=O)CCc4ccccc4)C(=O)C=C3C=C2c2ccc(C#N)cc2)cc1 (stereo not drawn)	inactive	inactive	inactive	inactive	inactive
COC(=O)C1=C(C(=O)OC)[C@@H]2N(Cc3ccccc3)c3ccccc3[C@@]23C[C@@H](C(=O)OC)N(C(C)=O)C3=N1	inactive	inactive	inactive	inactive	inactive
C=CCN1C=C2C(=O)C(C)(OC(=O)C3CCCC3)C(=O)C(c3ccccc3)=C2C=C1CCCC(=O)OC (stereo not drawn)	inactive		inactive		
COC(=O)C1=C(C)N(Cc2ccccc2)C(=S)NC1c1cccc(F)c1 (stereo not drawn)	inactive	inactive	inactive		inactive
CCN(CC)CCCN1C=C2C(=O)C(C)(OC(=O)C3CCCC3)C(=O)C(c3ccccc3)=C2C=C1CCCC(=O)OC (stereo not drawn)	inactive	inactive	inactive		inactive
CC1(OC(=O)CCc2ccccc2)C(=O)C=C2C=C(c3ccc(C#N)cc3)N(Cc3ccccc3)C=C2C1=O (stereo not drawn)	inactive	inactive			inactive
CCOC(=O)CN1C(=O)N[C@@H](c2ccc(Br)cc2)C(C(=O)OC)=C1C	inactive	inactive	inactive	inactive	inactive
C=CCN1c2ccccc2[C@]23C[C@@H](C(=O)OC)N(S(=O)(=O)c4ccc([N+](=O)[O-])cc4)C2=NC(C(=O)OC)=C(C(=O)OC)[C@H]13	inactive		1.69 µM (active)		
CC[C@@H](C)CN1C(=O)N[C@@H](CCc2ccccc2)C(C(C)=O)=C1C	inactive	inactive	inactive		inactive
COCC(=O)N1CCc2nc(-c3ccc(OC)cc3C)c3c(c2C1)CO[C@@H](c1ccccc1)C3	inactive	inactive	inactive		inactive
CC(C)CN1C=C2C(=O)C(C)(OC(=O)C3CCCC3)C(=O)C=C2C=C1c1ccsc1 (stereo not drawn)	inactive	inactive	inactive	inactive	inactive
COC(=O)CCC(=O)OC1(C)C(=O)C2=CN(CC(C)C)C(c3ccc(OC)cc3)=CC2=C(Br)C1=O (stereo not drawn)	inactive	inactive	inactive		inactive
CCCCC1=CC2=C(c3ccco3)C(=O)C(C)(OC(=O)c3ccc(OC)cc3)C(=O)C2=CN1c1ccccc1 (stereo not drawn)	inactive	inactive	inactive		inactive
CCO[C@H](c1cc(OC)cc([N+](=O)[O-])c1OC)[C@H](C)C=CCC(=O)OC	inactive	inactive	inactive		inactive

SMILES	Potency [1]	Potency [2]	Potency [3]	Potency [4]	Potency [5]
COC(=O)CCC(=O)OC1(C)C(=O)C2=CN(Cc3ccc4c(c3)OCO4)C(c3ccc(OC)cc3)=CC2=C(Br)C1=O (stereo not drawn)	inactive	inactive	inactive	inactive	inactive
COC(=O)CC1c2ccccc2C=C(C)N1C(=O)OC (stereo not drawn)	inactive	inactive	inactive		inactive
CC(=O)Nc1ccc(S(=O)(=O)N2CCc3nc(COc4ccccc4)c4c(c3C2)CO[C@@H](C)C4)cc1	inactive	inactive	inactive		inactive
CCCC[C@]12Cc3c(ccc4ccccc34)[C@H](O1)C1=C(O2)C(=O)c2ccccc2C1=O	1.69 µM (active)		1.51 µM (active)		
COCCN1C(=O)N[C@@H](c2ccco2)C(C(=O)OC)=C1C	inactive		inactive		
CCOC(=O)CN1C(=O)N[C@@H](c2cccs2)C(C(=O)OC)=C1C	inactive	inactive	inactive	inactive	inactive
COC(=O)N[C@H](CC(C)=O)c1ccc(Cl)cc1	inactive	inactive	inactive		inactive
COC(=O)C1=C(C)N(Cc2ccccc2)C(=O)N[C@H]1c1ccc(Br)cc1	inactive	inactive	inactive		inactive
C=CC1=C2C=C(C3CC3)N(CCCCO)C=C2C(=O)C(C)(OC(=O)c2ccco2)C1=O (stereo not drawn)	inactive	inactive		inactive	inactive
COC(=O)N[C@H](C(C(=O)OC)=C(C)NCc1ccccc1)c1cccc(F)c1	inactive	inactive	inactive		inactive
C=CCN1c2ccccc2[C@]23C[C@@H](C(=O)OC)N(C(=O)CC(C)C)C2=NC(C(=O)OC)=C(C(=O)OC)[C@H]13	inactive	inactive	inactive		inactive
CCN(CC)CCCN1C=C2C(=O)C(C)(OC(=O)CCC(=O)OC)C(=O)C=C2C=C1C1CC1 (stereo not drawn)	inactive	inactive	inactive		inactive
COc1ccc(NC(=O)N2CCc3nc(COc4ccccc4)c4c(c3C2)CO[C@@H](C)C4)cc1	inactive	inactive	inactive		inactive
COCCN1C(=O)N[C@@H](c2ccccc2)[C@H](C(=O)OC)[C@H]1C	inactive	inactive	inactive		inactive
CC1(OC(=O)CCc2ccccc2)C(=O)C=C2C=C(c3ccc(C#N)cc3)N(CCN3CCOCC3)C=C2C1=O (stereo not drawn)	inactive	inactive	inactive	inactive	inactive
COC/C=C/C1=CC2=CC(=O)C(C)(OC(=O)c3cnc4ccccc4n3)C(=O)C2=CN1CCN1CCOCC1 (stereo not drawn)	inactive	inactive	inactive	inactive	inactive
CCCCc1nc2c(c3c1C[C@H](C)OC3)CN(C(=O)COC)CC2	inactive	inactive	inactive		inactive
